Laboratory results as given in PubChem BioAssay (NCATS).
Where “and” joins values, the source holds several entries; their conditions need not be identical. Identical values can stand only once. Results filed as inconclusive are left out. Calls of active or inactive are those of the source. Unless noted, calls come from the whole dose curve; as a rule, active = well fitted curve in the direction sought with a large enough effect; inconclusive = small, poorly fitted or top-dose-only effect, or another doubt; inactive = no such curve, though single readings can be large; an effect the other way counts as inactive or inconclusive.

What was measured:
[1] = target: Cellular tumor antigen p53 (Homo sapiens) (UniProt P04637); experiment: Primary qHTS for small molecule compounds that upregulate eGFP-tagged delta133p53alpha (in N-terminal) cells. (AID 2060322); details: NCI-H358 eGFP-delta133p53alpha fluorescence, 24 h; activation: stronger effect = higher value;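 note: series mostly up to about 56 µM; 0% = DMSO vehicle and 100% = reference activator; nearly all actives have a fitted effect of over 75% in size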
Summary of the method: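 NCI-H358 cells pre-induced 24 h with 10 ng/ml doxycycline to express N-terminal eGFP-delta133p53alpha, then dosed 24 h at 37C without doxycycline; fixed, Hoechst-stained, GFP intensity by laser scanning cytometry, normalized to DMSO (0%) and 57.5 uM 5-azacytidine (100%).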

[2] = target: Cellular tumor antigen p53 (Homo sapiens) (UniProt P04637); experiment: Primary qHTS for small molecule compounds that upregulate eGFP-tagged delta133p53alpha (in C-terminal) cells. (AID 2060324);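 note: 0% = DMSO wells and 100% = 57.5 µM 5-azacytidine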
Summary of the method: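 In this qHTS, GFP-tagged delta133p53alpha levels are measured in fixed NCI-H358 cells after 24 h compound exposure at 37 °C. The cells are pre-induced with 100 ng/ml doxycycline, and signal is normalized to DMSO-treated wells as 0%.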

[3] = target: Retinaldehyde dehydrogenase 3 (Homo sapiens) (UniProt P47895); experiment: qHTS for Inhibitors of the Aldehyde Dehydrogenase Family (ALDH1A3) Validation screen (AID 2061312); note: % is set by controls: 0 for no effect and ±100 for the full control effect; nearly all actives have a fitted effect of over 45% in size
[4] = target: Aldehyde dehydrogenase, mitochondrial (Homo sapiens) (UniProt P05091); experiment: qHTS for Inhibitors of the Aldehyde Dehydrogenase Family (ALDH2) Confirmatory screens (AID 2061303; active = well fitted inhibition curve with a large enough effect; title and protocol of this record describe different tests; note: % is set by controls: 0 for no effect and ±100 for the full control effect; nearly all actives have a fitted effect of over 45% in size)
[5] = target: Retinaldehyde dehydrogenase 3 (Homo sapiens) (UniProt P47895); experiment: qHTS for Inhibitors of the Aldehyde Dehydrogenase Family (ALDH1A3) Confirmatory screens (AID 2061311); note: nearly all actives have a fitted effect of over 60% in size; note: potency is the fitted concentration of half-maximal effect
[6] = target: Retinal dehydrogenase 2 (Homo sapiens) (UniProt O94788); experiment: qHTS for Inhibitors of the Aldehyde Dehydrogenase Family (ALDH1A2) Confirmation screens (AID 2061314); note: nearly all actives have a fitted effect of over 65% in size
[7] = target: Aldehyde dehydrogenase 1A1 (Homo sapiens) (UniProt P00352); experiment: qHTS for Inhibitors of the Aldehyde Dehydrogenase Family (ALDH1A1) Confirmatory screens (AID 2061316); note: nearly all actives have a fitted effect of over 65% in size; note: potency is the fitted concentration of half-maximal effect
[8] = target: Aldehyde dehydrogenase, mitochondrial (Homo sapiens) (UniProt P05091); experiment: qHTS for Inhibitors of the Aldehyde Dehydrogenase Family (ALDH2) Validation screens (AID 2061302; active = well fitted inhibition curve with a large enough effect; title and protocol of this record describe different tests;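 note: plate controls were DMSO vehicle for no effect and maximal DPI positive control response for full effect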)
[9] = BET inhibitor-based combinations targeting novel dependencies in MECOM-rearranged (r) AML: MV-4-11 cell line (AID 2202233); note: nearly all actives have a fitted effect of over 45% in size; note: potency is the fitted concentration of half-maximal effect
Summary of the method: (§1)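 Cells at 500/well were exposed for 48 hr to MIPE v5.0 drugs as 11-point dose curves. Viability was read by CellTiter-Glo luminescence and normalized to DMSO and empty-well controls. Activity was expressed as AUC and per-cell-line Z-AUC.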

[10] = BET inhibitor-based combinations targeting novel dependencies in MECOM-rearranged (r) AML: SET-2 cell line (AID 2202231); details: SET-2 AML cells viability, CellTiter-Glo luminescence, 48 h; viability: stronger effect = lower value, concentration not given here; note: nearly all actives have a fitted effect of over 35% in size; note: potency is the fitted concentration of half-maximal effect;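 for viability: plate controls were DMSO treated cells for no effect and wells without cells for full effect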
Summary of the method: (§2)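 AML cell lines seeded at 500 cells/well, treated with 11-point dose curves for 48 h. Viability by CellTiter-Glo luminescence, normalised to DMSO and empty wells; activity expressed as AUC and per-cell-line Z-transformed AUC.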

[11] = BET inhibitor-based combinations targeting novel dependencies in MECOM-rearranged (r) AML: OCI-AML3 cell line (AID 2202232); details: Potency: OCI-AML3 viability; note: nearly all actives have a fitted effect of over 35% in size; note: potency is the fitted concentration of half-maximal effect
Summary of the method: as §2

[12] = BET inhibitor-based combinations targeting novel dependencies in MECOM-rearranged (r) AML: HNT-34 cell line (AID 2202234); note: nearly all actives have a fitted effect of over 35% in size; note: potency is the fitted concentration of half-maximal effect
Summary of the method: as §1

[13] = BET inhibitor-based combinations targeting novel dependencies in MECOM-rearranged (r) AML: AML-191 cell line (AID 2202236; note: nearly all actives have a fitted effect of over 35% in size; note: potency is the fitted concentration of half-maximal effect)
Summary of the method: as §2

[14] = BET inhibitor-based combinations targeting novel dependencies in MECOM-rearranged (r) AML: AML-194 cell line (AID 2202237; note: nearly all actives have a fitted effect of over 40% in size; note: potency is the fitted concentration of half-maximal effect)
Summary of the method: as §2

[15] = qHTS for Inhibitors of the Aldehyde Dehydrogenase Family (ALDH1A2, ALDH1A3, ALDH2, ALDH3A1) (AID 2061307); note: nearly all actives have a fitted effect of over 50% in size; for Potency: test system not described further here; potency is the fitted concentration of half-maximal effect
[16] = BET inhibitor-based combinations targeting novel dependencies in MECOM-rearranged (r) AML: UCSD-AML1 cell line (AID 2202235); note: nearly all actives have a fitted effect of over 40% in size; note: potency is the fitted concentration of half-maximal effect
Summary of the method: as §1

[17] = target: Aldehyde dehydrogenase, mitochondrial (Homo sapiens) (UniProt P05091); experiment: qHTS for Inhibitors of the Aldehyde Dehydrogenase Family (ALDH2) Primary screen (AID 2061308);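 note: plate controls were vehicle for no effect and reference inhibitor for full effect; nearly all actives have a fitted effect of over 55% in size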
[18] = target: Retinaldehyde dehydrogenase 3 (Homo sapiens) (UniProt P47895); experiment: qHTS for Inhibitors of the Aldehyde Dehydrogenase Family (ALDH1A3) Primary screen (AID 2061315);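 note: plate controls were DMSO vehicle for no effect and reference inhibitor for full effect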

Sequence of Cellular tumor antigen p53 (Homo sapiens) (P04637 whole entry, looked up): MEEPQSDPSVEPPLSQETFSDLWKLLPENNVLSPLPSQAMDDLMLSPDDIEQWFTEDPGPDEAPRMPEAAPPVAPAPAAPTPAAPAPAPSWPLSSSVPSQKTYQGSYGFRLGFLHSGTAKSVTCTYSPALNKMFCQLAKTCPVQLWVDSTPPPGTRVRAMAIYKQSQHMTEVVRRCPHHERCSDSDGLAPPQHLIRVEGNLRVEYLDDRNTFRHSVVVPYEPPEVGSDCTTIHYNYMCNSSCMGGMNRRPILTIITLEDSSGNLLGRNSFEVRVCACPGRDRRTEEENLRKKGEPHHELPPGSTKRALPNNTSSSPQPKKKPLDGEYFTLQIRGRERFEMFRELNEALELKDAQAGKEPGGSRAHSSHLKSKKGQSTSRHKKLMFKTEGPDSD

CCn1cc(C(=O)O)c(=O)c2cc3c(cc21)OCO3
inactive: activation [1] 2.82% and -18.3% | Potency [2] | Potency [3]

NC(=O)C1=CN(C2OC(COP(=O)(O)OP(=O)(O)OC[C@H]3O[C@@H](n4cnc5c(N)ncnc54)[C@H](OP(=O)(O)O)[C@@H]3O)C(O)C2O)C=CC1 (stereo partly drawn)
inactive: activation [1] -2.48% | Potency [2] | Potency [3]

O=C(c1cc(O)c(O)c([N+](=O)[O-])c1)c1ccccc1F
active: Potency [5] 3.18 µM | Potency [7] 12.7 µM
inactive: activation [1] -61.3% | Potency [2] | Potency [4] | Potency [6]

O=c1cc(N2CCOCC2)oc2c(-c3ccccc3)cccc12
active: Potency [9] 13.2 µM
inactive: activation [1] 3.72% and -10.8% | Potency [2] | Potency [8]

Nc1nc(N)c2nc(CNc3ccc(C(=O)NC(CCC(=O)O)C(=O)O)cc3)cnc2n1 (stereo not drawn)
inactive: activation [1] 25.1% and -8.03% | Potency [2] | Potency [8] | viability [10] 90.9% | Potency [11] | Potency [9] | Potency [12] | Potency [13] | Potency [14]

Clc1ccc2c(N3CCN(CCCN4CCN(c5ccnc6cc(Cl)ccc56)CC4)CC3)ccnc2c1
inactive: activation [1] 26.5% | Potency [2] | Potency [15] | viability [10] 76.4% | Potency [11] | Potency [12] | Potency [16] | Potency [13] | Potency [14]

COc1ccc(NC(=O)/C=C/c2ccc(Cl)cc2)cc1
inactive: activation [1] -18.7% | Potency [2] | Potency [3]

Clc1ccc2nsnc2c1NC1=NCCN1
inactive: activation [1] 17.5% and 19.5% | Potency [2] | Potency [8] | Potency [11] | Potency [16] | Potency [13] | Potency [14]

Cn1ncc(S(=O)(=O)Cc2ccccc2)c(Br)c1=O
inactive: activation [1] -32.8% | Potency [2] | Potency [15]

COc1ccccc1N1CCN(CCN2C(=O)CC3(CCCC3)CC2=O)CC1
inactive: activation [1] 3.57% and -22.5% | Potency [2] | Potency [4] | Potency [15] | Potency [17] | Potency [5] | Potency [6] | Potency [18]

O=Nc1c(-c2c(O)[nH]c3cc(Br)ccc23)[nH]c2ccccc12
inactive: activation [1] 17.1% and -39.3% | Potency [2] | Potency [8]
active: Potency [10] 5.25 µM | Potency [11] 11.8 µM | Potency [9] 0.263 µM | Potency [12] 2.63 µM | Potency [16] 13.2 µM | Potency [13] 14.8 µM | Potency [14] 14.8 µM

CCN(CC)C(C)CN1c2ccccc2Sc2ccccc21 (stereo not drawn)
inactive: activation [1] -8.47% and -0.322% | Potency [2] | Potency [3]

Cc1cccc(C)c1OCC(N)C(C)C (stereo not drawn)
inactive: activation [1] -8.7% | Potency [2] | Potency [4] | Potency [15] | Potency [6]

CC[N+](CC)(CC)CCOc1cccc(OCC[N+](CC)(CC)CC)c1OCC[N+](CC)(CC)CC
inactive: activation [1] -9.51% and 5.08% and -25.7% | Potency [2] | Potency [8] | viability [10] 113% | Potency [11] | Potency [9] | Potency [12] | Potency [16] | Potency [13] | Potency [14]

Oc1ccc(C2CNCCc3c2cc(O)c(O)c3Cl)cc1 (stereo not drawn)
inactive: activation [1] -18.2% and -20.9% and -11.7% | Potency [2] | Potency [8] | viability [10] 108% | Potency [11] | Potency [9] | Potency [12] | Potency [16] | Potency [14]

C=Cc1c(C)c2cc3[nH]c(cc4nc(cc5nc(cc1[nH]2)C(C)=C5CCC(=O)O)C(CCC(=O)O)=C4C)c(C)c3C=C
active: Potency [15] 10.1 µM | Potency [5] 25.2 µM | Potency [7] 12.7 µM
inactive: activation [1] -11.7% and -48.8% | Potency [2] | Potency [3]

CN1C(C(=O)Nc2ccccn2)=C(O)c2ccccc2S1(=O)=O
inactive: activation [1] -0.565% and -12.3% and -20.6% | Potency [2] | Potency [8] | viability [10] 105% | Potency [11] | Potency [9] | Potency [12] | Potency [16] | Potency [13] | Potency [14]

N#C/C(=C\c1ccc(O)c(O)c1)C(=O)NCCCNC(=O)/C(C#N)=C/c1ccc(O)c(O)c1
active: Potency [5] 2.83 µM
inactive: activation [1] -33.4% | Potency [2]

Cn1ccc2cc3c(cc21)CCN3C(=O)Nc1cccnc1
inactive: activation [1] 20.1% and 12% and -55.1% | Potency [2] | Potency [8] | viability [10] 105% | Potency [9] | Potency [12] | Potency [16] | Potency [13] | Potency [14]

Cn1c(=O)c2[nH]c(-c3ccc(S(=O)(=O)O)cc3)nc2n(C)c1=O
inactive: activation [1] 1.02% | Potency [2] | Potency [4] | Potency [15] | Potency [5] | Potency [3] | Potency [6] | Potency [7]
